# Reference: PubChem BioAssay AID1468 (National Center for Advancing Translational Sciences (NCATS), 2008)
# Screen size: about 280,000 compounds; about 1,100 (0.39%) were called active. Another 7% or so got no clear call; they are omitted. The call rests on the fitted dose curve; in most records, active means well fitted inhibition curve with a large enough effect; inconclusive means small, poorly fitted or top-dose-only effect, or effect the other way; inactive means flat fitted curve, though single readings scatter. Only a selection was taken, and actives are over-represented in it overall.
# Target: Microtubule-associated protein tau (Homo sapiens) (UniProt P10636)
# Assay: qHTS for Inhibitors of Tau Fibril Formation, Fluorescence Polarization; further: nearly all actives have a fitted effect of over 55% in size
# Conditions: K18 P301L tau heparin fibrillization, Alexa594 FP, 6 h; series mostly up to 57.7 µM; activity, negative = inhibition: at the top concentration
# Description: NIH Molecular Libraries Probe Production Network [MLPCN]
# NIH Chemical Genomics Center [NCGC]
# Assay Provider: Carlo Ballatore, University of Pennsylvania
# The microtubule-associated protein tau is an abundant protein in the axons of neurons that stabilizes microtubules. With its ability to modulate microtubule dynamics, tau contributes directly or indirectly, to key structural and regulatory cellular functions. Particularly important is the influence tau exerts on axonal transport, which allows signaling molecules, trophic factors and other essential cellular constituents to travel along the axons. Under pathological conditions, tau becomes sequestered into insoluble aggregates called neurofibrillary tangles. This phenomenon is believed to have pathological consequences by promoting axonal transport deficits that ultimately lead to synaptic dysfunction and neuronal loss. To identify inhibitors of tau aggregation, a heparin-induced tau fibril formation assay was used that employed a recombinantly expressed fragment of tau, K18 (Q242-E372), bearing a P301L mutation (Gustke et al. 1994; Hong et al. 1998).
# Gustke, N., B. Trinczek, et al. (1994). "Domains of tau protein and interactions with microtubules." Biochemistry 33(32): 9511-22.
# Hong, M., V. Zhukareva, et al. (1998).
# Li, W. and V. M. Lee (2006). "Characterization of two VQIXXK motifs for tau fibrillization in vitro." Biochemistry 45(51): 15692-701.
# von Bergen, M., S. Barghorn, et al. (2001). "Mutations of tau protein in frontotemporal dementia promote aggregation of paired helical filaments by enhancing local beta-structure." J Biol Chem 276(51): 48165-74.
# NCGC Assay Protocol Summary:
# For screening, 2 uL/well human K18 P301L (15 uM unlabeled and 0.24 uM Alexa 594-labeled tau final concentrations) in reagent buffer (100 mM sodium acetate pH 7) was dispensed into black solid 1536-well plates (Grenier) using a solenoid-based dispenser. Following transfer of 23 nL compound or DMSO vehicle by a pin tool, 2 uL/well heparin (20 uM final concentration) in reagent buffer was added and the plate centrifuged 15 s at 1000 RPM. Plates were incubated 6 hr at 37 C and then 1 uL/well ThT (30 uM final concentration) was added. After a 1 hr ambient incubation, the plates were read by an Envision (Perkin Elmer) to monitor Alexa 594 FP (555 nm excitation and 632 nm emission).
# Keywords: NIH Roadmap, MLPCN, MLI, MLSMR, NCGC, qHTS, tau, tauopathies, Alzheimer's disease, fibril, neurodegeneration, aggregation
# On the % scale 0 is the no-effect control and ±100 the full control effect; potency means the concentration at half of the fitted maximal effect.
# Chain of Microtubule-associated protein tau (Homo sapiens) (P10636 561-689 P618L limits assumed): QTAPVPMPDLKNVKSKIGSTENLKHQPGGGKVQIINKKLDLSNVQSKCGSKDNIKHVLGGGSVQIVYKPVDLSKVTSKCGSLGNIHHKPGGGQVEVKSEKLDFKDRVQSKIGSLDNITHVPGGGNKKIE
Structure (SMILES),Potency,"activity, negative = inhibition"
CC1=C/C(=N\OS(=O)(=O)c2ccccc2)C=CC1=O,12.6 µM (active),–
O=C(NCCOc1ccccc1F)Nc1ccc(Br)cc1,–,-10.5% (inactive)
CC(=O)c1ccc(N2CCN(C(=O)c3ccc4nc[nH]c4c3)CC2)cc1,–,8.33% (inactive)
CSc1nc(-c2ccccc2)nc(C(Cl)Cl)n1,–,-5.56% (inactive)
CCN(CC)c1ccc2c(Nc3ccccc3)c(C=O)c(=O)oc2c1,–,2.78% (inactive)
Cn1sc(=O)c2cc(S(=O)(=O)NC3CC3)ccc21,28.2 µM (active),–
O=C(Nc1nnc(SCc2ccccc2)s1)c1ccco1,–,-10.1% (inactive)
Brc1ccc(CSc2ccc(-c3ccco3)nn2)cc1,–,-0.453% (inactive)
COc1ccc2c(c1OC)C(=O)OC2c1c(O)nc(SC)n(-c2ccccc2)c1=O (stereo unspecified),–,-8.67% (inactive)
COc1ccc(NC(=O)CSc2nc3ccccc3[nH]2)cc1,–,-11% (inactive)
COc1cccc(Nc2nc3ccccc3c3nncn23)c1,–,-14.4% (inactive)
NS(=O)(=O)c1ccc(CCNC(=O)Nc2ccc(Cl)cc2)cc1,–,-2.66% (inactive)
COc1ccc(-c2cc(C(F)(F)F)n3nc(-c4ccccc4)cc3n2)cc1OC,–,-7.35% (inactive)
O=C(Cn1c(=O)n(Cc2ccccc2)c(=O)c2sc3ccccc3c21)Nc1ccccc1F,28.2 µM (active),–
CCc1ccc(-c2cc(C(=O)NCc3ccco3)c3ccccc3n2)s1,28.2 µM (active),–
CCC(C)(C)NC(=O)C1c2ccccc2Oc2ccccc21,–,-3.37% (inactive)
COc1ccc(C2CC(c3ccccc3)=NN2C(=O)CSc2nccc(=O)[nH]2)cc1 (stereo unspecified),–,3.39% (inactive)
CCN1C(=O)c2ccccc2S(=O)c2ccc(C(=O)NCc3ccc(F)cc3)cc21 (stereo unspecified),–,-1.93% (inactive)
COc1ccc(-c2cn3nc(N4CCCC(C(=O)NCCCOC(C)C)C4)sc3n2)cc1 (stereo unspecified),–,12.2% (inactive)
O=C(c1cccnc1)N(c1cc2sc(=O)oc2c2ccccc12)S(=O)(=O)c1ccccc1,17.8 µM (active),–
COc1ccc(NS(=O)(=O)c2ccc(Oc3c(C#N)cccc3C#N)cc2)cc1,–,-8.14% (inactive)
c1ccc2c(Nc3ccncc3)nc(-c3ccc4c(c3)OCO4)nc2c1,10 µM (active),–
O=[N+]([O-])c1ccc(N=Cc2c(O)ccc3ccccc23)cc1,–,-5.84% (inactive)
CCN(CC)c1ccc(/C=N/Nc2nc(C)cc(C)n2)c(O)c1,–,3.84% (inactive)
CCc1nnc(NC(=O)CCCSc2nc3ccccc3[nH]2)s1,–,-0.721% (inactive)
Cc1cc(C)c2sc(NC(=O)c3ccc(S(=O)(=O)N4CCCC4)cc3)nc2c1,–,-16.1% (inactive)

Structure (SMILES),Potency,"activity, negative = inhibition"
Cc1ccc(NC(=O)Nc2cccc(C(F)(F)F)c2)nc1,–,1.19% (inactive)
Cc1ccc(N(C)C(=O)C2CCN(S(=O)(=O)c3ccc4c(c3)CCCN4C(=O)C3CCC3)CC2)cc1,–,3.78% (inactive)
COc1ccccc1-c1nnc(SCC(N)=O)o1,–,1.99% (inactive)
CCOc1ccccc1NC(=O)Cn1c(=O)n(Cc2ccco2)c(=O)c2sc3ccccc3c21,–,-2.71% (inactive)
N#C/C(=C\C1=C(N2CCOCC2)C(=C\c2ccccc2)/CC1)C(=O)Nc1ccccc1F,25.1 µM (active),–
Cc1ccnc(SCC(N)=O)n1,–,-0.201% (inactive)
Nc1ccc2nc3c(=O)[nH]c(=S)[nH]c3nc2c1,2.24 µM (active),–
O=C(CCCn1c(=O)c2cccn2c2cccnc21)NCc1ccc(F)cc1,–,-10.2% (inactive)
COc1ccc2c(Sc3ccc(C)cc3)c(C(=O)NC(C)c3ccccc3)[nH]c2c1 (stereo unspecified),–,1.38% (inactive)
Cc1cccc(Nc2cc(C)nc(-n3nc(C)cc3C)n2)c1,–,6.4% (inactive)
Oc1ccc2ccccc2c1C=Nc1ccccc1,–,-3.62% (inactive)
Cc1cc(Nc2ccccc2)nc(N)n1,–,2.32% (inactive)
CC(NC(=O)c1cc(Sc2ccc(F)cc2F)nc2ccccc12)c1ccccc1 (stereo unspecified),–,2.21% (inactive)
CC(C)C[C@H](NC(=O)Nc1cccc(C(F)(F)F)c1)C(=O)O,–,2.26% (inactive)
CCc1ccccc1NC(=O)N1CCN(C(=O)c2nsc3ccccc23)CC1,–,-1.92% (inactive)
Cc1ccc(OCCn2c(CNc3ccccc3C)nc3ccccc32)cc1,–,-8.29% (inactive)
CSc1ccc(S(=O)(=O)NC2CCCCC2)cc1,–,-22.1% (inactive)
Cc1ccnc(-n2sc3ccccc3c2=O)n1,25.1 µM (active),–
O=c1c(O)c(Br)ccc2c(Br)c(O)c(O)c(O)c12,10 µM (active),–
CCOc1ccc(-c2nonc2NC(=O)c2oc3ccc(CC)cc3c2C)cc1,–,-19.5% (inactive)
CCOC(=O)c1ccc(NC2=CC(c3ccc(OCC)cc3)N(c3ccc(C(=O)OCC)cc3)C2=O)cc1 (stereo unspecified),–,-12.9% (inactive)
COc1ccc(-c2csc(NC3OC(=O)c4ccccc43)n2)cc1 (stereo unspecified),–,-9.14% (inactive)
CC(=O)c1cccc(Nc2ccc3cc(S(=O)(=O)N4CCC(C)CC4)ccc3n2)c1,12.6 µM (active),–
O=C(OCc1cc(=O)n2nc(C3CC3)sc2n1)c1ccccc1Cl,–,2.73% (inactive)
Cc1ccc(NC(=O)Nc2cc(-c3ccccc3)nn2C)cc1Cl,14.1 µM (active),–
